# Screening data deposited in PubChem by National Center for Advancing Translational Sciences (NCATS).
# The list is not random: actives were taken first. Their share in the collection is about 17%.
# DT40 TDP1 no CPT: qHTS for Inhibitors of human tyrosyl-DNA phosphodiesterase 1 (TDP1): qHTS in cells in absence of CPT; 420,000 tested, 15% active; Potency, µM (series often up to 46.2 µM), inactives show at the highest dose activity change, negative = growth inhibition, most hits filed as inhibitors; DT40 Tdp1-/- hTDP1 cells, no CPT, ATP luminescence, 48 h; note: % is set by controls: 0 for no effect and ±100 for the full control effect; nearly all actives have a fitted effect of over 55% in size
#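 Seeded 400 DT40-hTDP1 cells/well (vehicle DMSO, no 20 nM CPT); pinned compounds; ≥48 hr at 37 °C; CellTiter-Glo luminescence as viability measure.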
# S2 tox: Viability Counterscreen for Primary qHTS for Inhibitors of ATXN expression; S2 cells (HEK-293 line with an ATXN2-luciferase reporter) viability, CellTiter-Fluor protease fluorescence, 24 h; Potency, µM (titrated, usually from 56.7 µM), hits mostly cytotoxic; 400,000 tested, 0.49% active; AID 651635, 2014; note: nearly all actives have a fitted effect of over 40% in size
# HepG2 viability: qHTS for Inhibitors of TGF-b: Cytotox Counterscreen. HepG2 CAGA-GFP viability, ATP luminescence, 18 h. 410,000 tested, 0.76% active. Potency, µM (highest dose often 46.1 µM), inactives show at the top dose activity change, negative = cytotoxicity, actives largely listed as cytotoxic
#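 CellTiter-Glo luminescence gave cytotoxicity after 18 hours at 37 degrees C. The cells were HepG2 CAGA-GFP in 1% FBS DMEM, stimulated with 500 pg/mL TGF-beta after compound addition. %Activity was normalised to no-cell wells (complete cell-killing) and DMSO (no toxicity), and curves were fitted and classified.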
# ATXN2 expr inh: Primary qHTS for Inhibitors of ATXN expression; 360,000 tested, 0.72% active; AID 1745845, 2022; HEK-293 ATXN2-luciferase reporter, luminescence, 24 h; Potency, µM (titrated, usually from 57 µM), without a hit: at the highest dose activity change, negative = inhibition, hits mostly inhibitors; note: % is set by controls: 0 for no effect and ±100 for the full control effect; nearly all actives have a fitted effect of over 55% in size
#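 ATXN2-luciferase reporter cells (luciferase flanked by upstream and downstream ATXN2 gene portions) were treated 24 h at 37 °C with compounds at up to 57 uM. SteadyGlo luminescence gave expression; GF-AFC fluorescence gave viability.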
# TGFb inhibitor: qHTS for Inhibitors of TGF-b. HepG2 CAGA-GFP TGF-b/SMAD3 reporter, GFP fluorescence, 18 h; TGF-beta stimulated, 500 pg/mL final. 410,000 tested, 1.2% active. Potency, µM (titrated, usually from 46.1 µM), for inactives: top-dose activity, negative = inhibition, actives largely listed as inhibitors; note: % is set by controls: 0 for no effect and ±100 for the full control effect; nearly all actives have a fitted effect of over 65% in size
#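 TGF-beta reporter screen: HEPG2 CAGA-GFP, 1% FBS, 500 pg/mL TGF-beta final, 18 h; per-cell GFP summed per well; curves fitted and categorized by class.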
# DT40 TDP1 CPT: qHTS for Inhibitors of human tyrosyl-DNA phosphodiesterase 1 (TDP1): qHTS in cells in presence of CPT; chicken DT40 Tdp1-/-;hTDP1 cells + 20 nM CPT, ATP luminescence, 48 h; AID 686979, 2013; 420,000 tested, 12% active; Potency, µM (series often up to 46.2 µM), for the others: at the top dose activity change, negative = growth inhibition, actives largely listed as inhibitors; note: % is set by controls: 0 for no effect and ±100 for the full control effect; nearly all actives have a fitted effect of over 55% in size
#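 Chicken DT40 Tdp1-/- cells stably complemented with human TDP1 were seeded at 400 cells/well in medium containing 20 nM camptothecin, exposed to pin-transferred compounds, and grown at 37 °C for at least 48 hr. Viability was read as ATP luminescence.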
# * hit, by the source's call; i = inactive; ? = inconclusive; / = no result given. Calls come from the whole dose curve; as a rule, active = well fitted curve in the direction sought with a large enough effect; inconclusive = small, poorly fitted or top-dose-only effect, or another doubt; inactive = no such curve, though single readings can be large; an effect the other way counts as inactive or inconclusive. Potency is the fitted concentration of half-maximal effect.
SMILES,DT40 TDP1 no CPT,S2 tox,HepG2 viability,ATXN2 expr inh,TGFb inhibitor,DT40 TDP1 CPT
C=COc1ccc(N2C(=O)c3ccccc3OC2C)cc1 (stereo unspecified),20.6µM*,i,-3.2%,0.8%,1.9%,?
CC(=O)n1cc(N(C(=O)CCl)c2ccc([N+](=O)[O-])cc2)c2ccccc21,2.59µM*,28.2µM*,10µM*,?,?,2.31µM*
COC(=O)c1ccc(-c2nc3ccccc3[nH]2)cc1,23.1µM*,i,-35.3%,25.3%,-10.7%,?
C#CCOc1ccc(/C=C2\SC(=S)N(Cc3cccnc3)C2=O)cc1,4.61µM*,?,7.7%,7.3%,?,3.26µM*
COc1cccc2cc(-c3nc4ccccc4[nH]3)c(=O)oc12,?,i,-35.9%,79.9%,9.7%,-4.5%
CC(C)C[C@H]1CN=C(Nc2ccccc2)N1CC1CCCC1,16.4µM*,?,8.7%,-8.8%,11.8%,?
CC(C)c1ccc(NC(=O)CCNS(=O)(=O)c2cc(Br)cnc2N)cc1,?,i,-22.9%,-1.5%,-18.3%,16.4µM*
Cc1cc2[nH]c(=O)c(=O)[nH]c2cc1S(=O)(=O)NCc1ccc(F)cc1,-12.8%,i,3.6%,3.9%,5.8%,-1.9%
O=C(CSc1n[nH]c(-c2ccccc2)n1)c1ccccc1,?,i,-3.7%,41.8%,1.7%,?
CCOC(=O)N1CCC(NC(=O)c2cc3cc4cc(OC)ccc4nc3o2)CC1,20.6µM*,i,-15.1%,-15.4%,-2.0%,?
Cc1ccc(CNc2nc(-c3ccco3)nn2C(=O)c2ccccc2[N+](=O)[O-])cc1,18.4µM*,i,-9.7%,5.6%,-0.8%,?
CCCCCNC(=O)C1CCC(Cn2c(=O)c3sccc3n(CC(=O)N3CCCC3)c2=O)CC1 (stereo unspecified),-19.5%,i,-8.0%,-1.6%,-8.0%,-4.6%
COc1ccccc1N1CCN(C(=O)c2cc3cc(Cl)ccc3[nH]2)CC1,18.4µM*,i,-22.8%,/,-2.2%,16.4µM*
COc1ccc(CCCC(=O)NC(C)c2ccccc2)cc1 (stereo unspecified),-21.2%,i,3.3%,-4.9%,?,1.4%
O=C(O)c1ccc(CN2C(=O)c3ccc(C(=O)O)cc3C2=O)cc1,17.8%,i,-1.0%,10.8%,1.0%,1.3%
O=C1/C(=C/c2cccnc2)SC(=S)N1N1CCOCC1,-26.8%,i,136.6%,-17.3%,33.8%,?
COc1cccc(CNC(=O)C2CCCN(c3ncnc4onc(-c5ccc(F)cc5)c34)C2)c1 (stereo unspecified),?,i,1.4%,11.6%,-27.7%,?
Cc1c(Cl)c([N+](=O)[O-])nn1CC(=O)NCc1cccs1,?,i,-8.6%,7.5%,16.4%,-0.7%
CNC(=O)c1cc(NC(=O)CCn2nc(-c3ccc(C)cc3)c3ccccc3c2=O)ccc1OC,?,i,-38.7%,-1.8%,1.3%,?
O=S(=O)(Nc1cc2nc3ccccc3nc2n1Cc1ccccc1)c1ccc(Cl)cc1,23.1µM*,/,-22.5%,-24.0%,?,?
CCN(CC)S(=O)(=O)c1ccc(Cl)c(NC(=O)CSc2cccc[n+]2[O-])c1,-1.4%,i,-0.3%,/,-11.0%,-2.5%
CCOc1ccc(NC(=O)C2CCCN(c3nnc(C)c4c(C)n(-c5ccccc5)nc34)C2)cc1 (stereo unspecified),-15.3%,i,0.6%,4.6%,3.1%,-10.9%
